Measurements as given in ChEMBL document CHEMBL3988442, “University of Dundee, Small-Polar-MMV Screening Library” (2021).

The compounds below were run against T1, Aspartate--tRNA(Asp/Asn) ligase (Mycobacterium tuberculosis (strain ATCC 25618 / H37Rv)) (UniProt P9WFW3) (assay: Assay for Asp RNA synthetase-1 from Mycobacterium tuberculosis). Settings: 30 µM.
T1 sequence (whole entry): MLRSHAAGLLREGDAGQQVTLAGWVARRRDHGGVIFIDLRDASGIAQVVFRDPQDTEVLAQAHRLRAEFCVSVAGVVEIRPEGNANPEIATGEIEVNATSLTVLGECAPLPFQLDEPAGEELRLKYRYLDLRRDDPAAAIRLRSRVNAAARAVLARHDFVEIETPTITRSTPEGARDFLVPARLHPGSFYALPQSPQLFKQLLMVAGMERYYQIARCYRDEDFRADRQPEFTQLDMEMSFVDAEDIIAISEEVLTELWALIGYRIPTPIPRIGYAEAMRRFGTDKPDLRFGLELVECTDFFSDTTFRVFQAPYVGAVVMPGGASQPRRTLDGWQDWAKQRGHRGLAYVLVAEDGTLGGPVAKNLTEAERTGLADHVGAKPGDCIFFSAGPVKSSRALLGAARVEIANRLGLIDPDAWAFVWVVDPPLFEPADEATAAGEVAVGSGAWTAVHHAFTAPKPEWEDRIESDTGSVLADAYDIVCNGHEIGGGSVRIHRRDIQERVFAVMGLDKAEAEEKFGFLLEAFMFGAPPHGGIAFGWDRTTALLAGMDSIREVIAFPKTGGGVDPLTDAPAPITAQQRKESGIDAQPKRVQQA
Type: functional
Parameters: scale not given: direction of the effect not stated beside the values
`Cc1ccc(Oc2ccc(NC(=O)NCC3CCOC3)cn2)cc1C` (stereo not given) was tested, and the Percent Effect was 0.322%. Compound `CC(C)[C@H](NC(=O)NC1CCS(=O)(=O)C1)C(=O)NCc1cccnc1` (stereo not given in full) has a Percent Effect of -2.09%. `COc1ccc(C(=O)N(Cc2cnn(C)c2)C(C)C)cc1Br` gave a Percent Effect of -1.07%. `CC(=O)N1CCC(Oc2ccc(C#N)cn2)CC1` showed a Percent Effect of -4.74%. `Cc1ccoc1C(=O)NCC(Cc1ccc(F)cc1)C(N)=O` (stereo not given) showed a Percent Effect of -2.1%. For `Cc1cc(N2CCN(CC(=O)N(C)C)CC2)nc(-c2ccncc2)n1`, the Percent Effect was -3.92%. `COCCC(=O)N1CCC2(CN(Cc3ccc(OC)c(F)c3)C2)C1` gave a Percent Effect of -0.524%. In the case of `O=C(CCO)N1CCOC2(CCCN(C(=O)c3ccco3)C2)C1` (stereo not given), the Percent Effect is reported as -4.34%. `c1cncc(OCc2nnn3c2CN(Cc2ccsc2)CCC3)c1` showed a Percent Effect of -0.204%. Work on `CCCNC(=O)NC(=O)CN(CC(C)O)c1ccccc1` (stereo not given) yielded a Percent Effect of 1.53%. `CC(=O)N1CCCC1c1cccc(Cc2ccccc2F)n1` (stereo not given) gave a Percent Effect of -0.134%. For `CC(O)(CN1CCC2(CC1)OCCO2)c1cccc(C(F)(F)F)c1` (stereo not given), the Percent Effect was 1.23%. In the case of `CC(=O)N1CCCC(c2ccc(Nc3nc(C)cc(C)n3)cn2)C1` (stereo not given), the Percent Effect is reported as -1.31%. Compound `Cc1nn(C)c(C)c1C1CCCN1Cc1noc(C2CC2)n1` (stereo not given) has a Percent Effect of 6.1%. `CCCc1nc(NCCCO)c2c(n1)c(C)nn2CC` was tested, and the Percent Effect was -5.08%. Compound `O=C(C1CC=CC1)N1CCc2c(COCc3ccncc3)cncc2C1` has a Percent Effect of -3.81%. `O=C(NCCc1ccccn1)NC1CCN(c2ncccn2)CC1` gave a Percent Effect of 1.19%. For `CC(Nc1cccc(CN2CCOC2=O)c1)C(=O)NC(N)=O` (stereo not given), the Percent Effect was -3.68%. Work on `CCN(CC)C(=O)c1cc(C2CCCN2C)ccn1` (stereo not given) yielded a Percent Effect of 4.39%. `CCn1nc(CC(C)C)cc1C(=O)NCCn1cccc1` showed a Percent Effect of 3.71%. With `Cc1csc(N2CCN(C(=O)CCc3ccccn3)CC2)n1` the Percent Effect was 5.27%. In the case of `CCc1ncncc1C(=O)N1CCN(Cc2ccco2)CC1`, the Percent Effect is reported as 3.68%. `O=C(C1=CCCC1)N1C[C@H](Oc2cccnc2)[C@H]2OCCC[C@H]21` showed a Percent Effect of -2.63%. With `CSCC(C)(O)CNC(=O)c1ccc(Br)cc1F` (stereo not given) the Percent Effect was 3.26%. For `CN(C)S(=O)(=O)N1CCCC(c2cccc(Cc3ccccc3)n2)C1` (stereo not given), the Percent Effect was 2.78%. `CC(C)OCCCNC(=O)CN1CCC(N2CCN(C)C2=O)CC1` showed a Percent Effect of -3%. With `COCC(=O)N1CCC(c2nccn2CC2CC2)CC1` the Percent Effect was -0.435%. Work on `COc1ccc(NC(=O)CNc2ccc(Br)cc2F)cc1` yielded a Percent Effect of 1.68%. For `CCn1ncc2c1C(COCC1CC1)CN(S(=O)(=O)N(C)C)C2` (stereo not given), the Percent Effect was -1.37%. Work on `COc1ccc(NC(C)C(=O)NCCc2cccs2)cc1F` (stereo not given) yielded a Percent Effect of 7.04%. `Cc1nn2c(N3CCC(O)C3)cc(-c3ccccc3)nc2c1C` (stereo not given) was tested, and the Percent Effect was -2.73%. `CCNC(=O)c1ncn2c1CN(C)S(=O)(=O)c1ccccc1-2` showed a Percent Effect of -3.46%. With `Cc1ccc(CNC(=O)NCc2cccnc2N(C)C)s1` the Percent Effect was -3.67%. Work on `COC(=O)Cn1c(=O)nc2n1C(=O)N(c1ccccc1)C2` yielded a Percent Effect of 1.18%. With `O=S(=O)(c1ccccc1Cl)N1CCc2nc(C3CCNCC3)ncc2C1` the Percent Effect was -6.28%. `c1cnc(N2CCC3(COCc4cnc(-c5cccnc5)nc43)C2)nc1` (stereo not given) showed a Percent Effect of 2.15%. In the case of `COc1ccc(CNC(=O)NCc2c(C)cc(C)[nH]c2=O)cc1`, the Percent Effect is reported as 4.97%. `O=C(CCCc1cn[nH]c1)N1CCOCC(O)C1` (stereo not given) gave a Percent Effect of 5.55%. `COc1ccccc1CC(=O)NCCCN1CCCC1C(=O)N(C)C` (stereo not given) showed a Percent Effect of 5.61%. For `CN(C)C(=O)NC1COC2(CCN(Cc3nccn3C)CC2)C1` (stereo not given), the Percent Effect was 2.7%.

What follows are compounds tested against Shiga toxin 2 (Escherichia coli O157:H7) (UniProt P09385+P09386) (assay: E. coli 0.157:H7 Shiga Toxin SOP - stx2 screening assay). Settings: 30 µM.
Type: functional
Parameters: scale not given: direction of the effect not stated beside the values
Compound `Cc1ccc(Oc2ccc(NC(=O)NCC3CCOC3)cn2)cc1C` (stereo not given) has a Percent Effect of -6.2%. In the case of `CC(C)[C@H](NC(=O)NC1CCS(=O)(=O)C1)C(=O)NCc1cccnc1` (stereo not given in full), the Percent Effect is reported as -28.7%. For `COc1ccc(C(=O)N(Cc2cnn(C)c2)C(C)C)cc1Br`, the Percent Effect was 5.59%. Compound `CC(=O)N1CCC(Oc2ccc(C#N)cn2)CC1` has a Percent Effect of -70.8%. With `Cc1ccoc1C(=O)NCC(Cc1ccc(F)cc1)C(N)=O` (stereo not given) the Percent Effect was 9.66%. Work on `Cc1cc(N2CCN(CC(=O)N(C)C)CC2)nc(-c2ccncc2)n1` yielded a Percent Effect of -5.53%. `COCCC(=O)N1CCC2(CN(Cc3ccc(OC)c(F)c3)C2)C1` showed a Percent Effect of -4.43%. `O=C(CCO)N1CCOC2(CCCN(C(=O)c3ccco3)C2)C1` (stereo not given) showed a Percent Effect of -15.2%. For `c1cncc(OCc2nnn3c2CN(Cc2ccsc2)CCC3)c1`, the Percent Effect was -23%. In the case of `CCCNC(=O)NC(=O)CN(CC(C)O)c1ccccc1` (stereo not given), the Percent Effect is reported as 20.6%. Compound `CC(=O)N1CCCC1c1cccc(Cc2ccccc2F)n1` (stereo not given) has a Percent Effect of 4.04%. Work on `CC(O)(CN1CCC2(CC1)OCCO2)c1cccc(C(F)(F)F)c1` (stereo not given) yielded a Percent Effect of -7.35%. In the case of `CC(=O)N1CCCC(c2ccc(Nc3nc(C)cc(C)n3)cn2)C1` (stereo not given), the Percent Effect is reported as 3.11%. In the case of `Cc1nn(C)c(C)c1C1CCCN1Cc1noc(C2CC2)n1` (stereo not given), the Percent Effect is reported as 16.3%. `CCCc1nc(NCCCO)c2c(n1)c(C)nn2CC` was tested, and the Percent Effect was -4.19%. Work on `O=C(C1CC=CC1)N1CCc2c(COCc3ccncc3)cncc2C1` yielded a Percent Effect of -51.1%. With `O=C(NCCc1ccccn1)NC1CCN(c2ncccn2)CC1` the Percent Effect was -12.3%. With `CC(Nc1cccc(CN2CCOC2=O)c1)C(=O)NC(N)=O` (stereo not given) the Percent Effect was -7.19%. `CCN(CC)C(=O)c1cc(C2CCCN2C)ccn1` (stereo not given) showed a Percent Effect of 1.51%. `CCn1nc(CC(C)C)cc1C(=O)NCCn1cccc1` gave a Percent Effect of -3.77%. `Cc1csc(N2CCN(C(=O)CCc3ccccn3)CC2)n1` showed a Percent Effect of 20.4%. `CCc1ncncc1C(=O)N1CCN(Cc2ccco2)CC1` gave a Percent Effect of 8.73%. `O=C(C1=CCCC1)N1C[C@H](Oc2cccnc2)[C@H]2OCCC[C@H]21` gave a Percent Effect of -10.5%. With `CSCC(C)(O)CNC(=O)c1ccc(Br)cc1F` (stereo not given) the Percent Effect was 13.2%. In the case of `CN(C)S(=O)(=O)N1CCCC(c2cccc(Cc3ccccc3)n2)C1` (stereo not given), the Percent Effect is reported as 67.3%. Compound `CC(C)OCCCNC(=O)CN1CCC(N2CCN(C)C2=O)CC1` has a Percent Effect of -14.1%. Compound `COCC(=O)N1CCC(c2nccn2CC2CC2)CC1` has a Percent Effect of -12.6%. Work on `COc1ccc(NC(=O)CNc2ccc(Br)cc2F)cc1` yielded a Percent Effect of -79.8%. `CCn1ncc2c1C(COCC1CC1)CN(S(=O)(=O)N(C)C)C2` (stereo not given) gave a Percent Effect of -9.58%. `COc1ccc(NC(C)C(=O)NCCc2cccs2)cc1F` (stereo not given) showed a Percent Effect of -24.3%. `Cc1nn2c(N3CCC(O)C3)cc(-c3ccccc3)nc2c1C` (stereo not given) was tested, and the Percent Effect was -33.6%. `CCNC(=O)c1ncn2c1CN(C)S(=O)(=O)c1ccccc1-2` gave a Percent Effect of -5.52%. For `Cc1ccc(CNC(=O)NCc2cccnc2N(C)C)s1`, the Percent Effect was 1.79%. In the case of `COC(=O)Cn1c(=O)nc2n1C(=O)N(c1ccccc1)C2`, the Percent Effect is reported as -22.6%. `O=S(=O)(c1ccccc1Cl)N1CCc2nc(C3CCNCC3)ncc2C1` gave a Percent Effect of -9.83%. In the case of `c1cnc(N2CCC3(COCc4cnc(-c5cccnc5)nc43)C2)nc1` (stereo not given), the Percent Effect is reported as -3.56%. In the case of `COc1ccc(CNC(=O)NCc2c(C)cc(C)[nH]c2=O)cc1`, the Percent Effect is reported as 34.9%. Work on `O=C(CCCc1cn[nH]c1)N1CCOCC(O)C1` (stereo not given) yielded a Percent Effect of 5.53%. For `COc1ccccc1CC(=O)NCCCN1CCCC1C(=O)N(C)C` (stereo not given), the Percent Effect was -5.75%. With `CN(C)C(=O)NC1COC2(CCN(Cc3nccn3C)CC2)C1` (stereo not given) the Percent Effect was -6.31%.
